# Screening results as filed in PubChem.
# Most compounds without a hit are left out; they make up all but 10% or so of the library.
# LMNA splice mod: modulators of lamin A splicing; HeLa LMNA splicing GFP/RFP minigene ratio, 48 h; hit rate 0.01% among 200,000; Potency, µM (top dose mostly 46.1 µM), without a hit: top-dose ratio change, negative = inhibition, hits mostly inhibitors; active = well fitted inhibition curve with a large enough effect in the signal ratio, with a control signal flat, not every such curve was filed as active; inconclusive = small, poorly fitted or top-dose-only effect, or effect the other way, or a change in a side signal; the % refers to the signal ratio; note: potency is the fitted concentration of half-maximal effect
#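 S3 HeLa stable clones carrying a lamin A-EGFP splicing minigene plus DsRed2 were seeded at 600 cells/well in Opti-MEM with 2% FBS, pin-dosed and incubated 48 h at 37°C. Acumen cytometry (488 nm) gave the GFP/RFP total-intensity ratio.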
# PNC inhibitor: perinucleolar compartment assembly inhibition; hit rate 3.1% among 140,000; activity change (PNC), negative = inhibition, % at 10 µM; PC3M PTB-GFP, PNC prevalence imaging, 16 h; stronger effect = lower value;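 active = readout at or below -70, meaning at least 70% loss of cells showing the perinucleolar compartment, a nuclear body marking cancer cells; inconclusive = readout between -30 and a set limit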;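 note: plate controls were DMSO wells for no effect and camptothecin positive control wells for full effect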
#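 Read-out is percentage of cells bearing a perinucleolar compartment, from automated 20x imaging of fixed, Hoechst-stained PC3M PTB-GFP cells. Cells were seeded 4 h, then exposed 16 h to compound (23 nl of library stock) in duplicate plates.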
# Luc counter: blocks Kinase-Glo luciferase, a counter-screen artifact | Kinase-Glo luciferase, ATP luminescence, 8 min | hit rate 0.28% among 200,000 | Potency, µM (highest dose often 38.3 µM), for inactives: at the highest dose activity change, negative = inhibition, most hits filed as inhibitors | Q27757; active = well fitted inhibition curve with a large enough effect; inconclusive = small, poorly fitted or top-dose-only effect; note: potency is the fitted concentration of half-maximal effect; nearly all actives have a fitted effect of over 60% in size
#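 Recombinant Kinase-Glo luciferase, 10 uM ATP (linear range), luciferin; imidazole pH 7.2 / KCl / MgCl2 / Tween / BSA buffer; 8 min RT; luminescence.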
# IMPase cell inh: cell-permeable inhibitors of inositol monophosphatase (IMPase); AID 901; CHO-M1 cells, IP1 accumulation, HTRF TR-FRET ratio; inhibition (IP1 accumulation), % at 46.1 µM; 120,000 tested, under 10 active; active = well fitted curve in the direction sought with a large enough effect in the signal ratio, not every such curve was filed as active; inconclusive = small, poorly fitted or top-dose-only effect, or a change in a side signal; inactive = no such curve, though single readings can be large or run the other way; the % refers to the signal ratio;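 note: cells stimulated with carbachol in lithium chloride buffer; plate controls were DMSO basal wells for no effect and reference inhibitor wells for full effect; higher means more IMPase inhibition seen as more IP1 and lower FRET ratio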
# Target sequence (P97697 whole entry, looked up): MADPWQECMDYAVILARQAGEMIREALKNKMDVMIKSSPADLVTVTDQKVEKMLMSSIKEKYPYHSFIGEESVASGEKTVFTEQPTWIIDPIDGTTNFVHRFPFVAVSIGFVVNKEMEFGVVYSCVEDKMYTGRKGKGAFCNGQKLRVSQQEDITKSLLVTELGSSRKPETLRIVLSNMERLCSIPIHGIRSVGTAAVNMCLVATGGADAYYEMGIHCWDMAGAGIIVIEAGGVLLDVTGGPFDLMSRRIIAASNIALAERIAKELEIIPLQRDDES
#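 CHO-M1 cells (CHO stably expressing M1 receptor), compound up to 46 uM final, stimulated with carbachol (50 uM as added) in buffer with 50mM LiCl, pH 7.4, 30 min at 37C. Cytosolic IP1 read by TR-FRET; AC50 from Hill fits.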
# HPGD block: inhibitors of human 15-hydroxyprostaglandin dehydrogenase (HPGD); P15428; purified HPGD, NADH fluorescence kinetic, PGE2 substrate; Potency, µM, without a hit: at the top dose activity change, negative = inhibition, most hits filed as inhibitors; hit rate 4.3% among 150,000; AID 894; note: potency is the fitted concentration of half-maximal effect
#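 NADH formation kinetics: reaction with 30 uM PGE2 and 1 mM NAD+ (final), 20 nM enzyme, Tris-HCl pH 8 with Tween 20, after 15 min compound preincubation at room temperature. Fluorescence change, last versus first of five reads.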
# ALDH1A1 block: ALDH1A1 (human) enzyme inhibition | P00352 | Purified ALDH1A1, NADH fluorescence, propionaldehyde substrate | Potency, µM (top dose mostly 75.3 µM), inactives show at the highest dose activity, negative = inhibition, most hits filed as inhibitors | hit rate 7.3% among 220,000;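 note: potency is the fitted concentration of half-maximal effect; plate controls were no enzyme wells and a reference inhibitor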
# Target sequence (P00352 whole entry, looked up): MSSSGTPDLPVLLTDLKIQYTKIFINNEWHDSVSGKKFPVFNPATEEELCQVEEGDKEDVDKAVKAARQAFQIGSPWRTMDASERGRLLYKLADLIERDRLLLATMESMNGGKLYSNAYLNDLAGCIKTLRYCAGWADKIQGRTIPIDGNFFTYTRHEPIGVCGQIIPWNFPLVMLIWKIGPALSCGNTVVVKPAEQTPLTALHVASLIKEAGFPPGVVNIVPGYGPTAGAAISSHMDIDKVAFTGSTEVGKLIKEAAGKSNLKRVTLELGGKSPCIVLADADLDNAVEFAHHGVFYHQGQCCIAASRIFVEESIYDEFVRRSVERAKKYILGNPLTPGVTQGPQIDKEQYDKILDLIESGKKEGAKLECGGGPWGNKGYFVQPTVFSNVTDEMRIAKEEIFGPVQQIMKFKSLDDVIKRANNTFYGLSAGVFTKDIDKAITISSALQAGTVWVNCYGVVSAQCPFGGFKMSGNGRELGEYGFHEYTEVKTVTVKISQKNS
# * hit, by the source's call; ? = inconclusive; / = no result given; [ ] = another dose, or the depositor's remark. Unless noted, calls come from the whole dose curve; as a rule, active = well fitted inhibition curve with a large enough effect (not every such curve was filed as active); inconclusive = small, poorly fitted or top-dose-only effect, or another doubt; inactive = no such curve, though single readings can be large or run the other way. Unless noted, % is set by controls: 0 for no effect and ±100 for the full control effect.
SMILES,LMNA splice mod,PNC inhibitor,Luc counter,IMPase cell inh,HPGD block,ALDH1A1 block
COc1cc(SC)ccc1C(=O)NCCOc1ccc(C)c(C)c1,?,?,-2.5%,8.9,-5.3%,-7.1%
Cc1c(NC(=O)/C(C#N)=C/c2ccc(-c3ccc(Cl)c(Cl)c3)o2)c(=O)n(-c2ccccc2)n1C,?,19.0,-0.3%,-1.6,-10.2%,-1.0%
COc1cccc(-c2nc(-c3ccccn3)no2)c1OC,2.4%,-84.4*,-1.9%,1.3,-23.7%,?
CC(=O)C1=C(C)N(c2ccccc2)C(=O)C1(NS(=O)(=O)c1ccc(N)cc1)C(F)(F)F (stereo not given),-19.0%[46 µM],/,-2.7%,/,/,4.8%
CC(C)CC(=O)Nc1ccc(S(=O)(=O)Nc2cc3c(cc2N2CCOCC2)n(C)c(=O)c(=O)n3C)cc1,-1.0%[46 µM],/,/,/,/,/
CC(C)(C)c1csc(NC(=O)Cn2cnc3ccccc3c2=O)n1,2.6%,-25.2,-0.7%,3.8,20µM*,12.6µM*
Cc1c(-c2ncn[nH]2)sc(C#N)c1-c1ccccc1,-2.3%[9.22 µM],/,3.9%,/,/,25.1µM*
O=C(Cn1nc2ccccc2n1)N/N=C/c1cc([N+](=O)[O-])ccc1O,/,/,-0.1%,/,/,?
CCSc1nnc(NC(=O)c2cc(C)nc3ccccc23)s1,3.0%,-17.0,2.5%,-3.7,28.2µM*,-8.0%
COCCN=C1OC(=O)N2C(=O)C3=C4C(C[C@H]5C(=O)N(c6ccccc6)C(=O)[C@H]5[C@H]4[C@@]12Cc1ccccc1)[C@H]1C(=O)N(c2ccccc2)C(=O)[C@H]1[C@H]3C (stereo not given in full),/,/,-3.7%,/,-11.2%,-1.2%
CCOc1ccc(NC(=O)C(c2ccccn2)N(C(=O)CCl)c2ccc(F)cc2)cc1 (stereo not given),4.7%,-16.5,-1.6%,0.5,1.0%,11.2µM*
CC1=C(C#N)C(c2cn(-c3ccccc3)nc2-c2cccs2)C(C#N)=C(C)N1,?,-95.2*,-2.6%,5.4,-5.6%,-14.2%
O=C(N/C=C\c1ccccc1)NCc1ccc(Cl)cc1,?,23.4,0.1%,2.0,-3.0%,?
O=C(Cc1ccc(F)cc1)NCCc1csc2nc(-c3ccccc3F)nn12,23.2%[46 µM],/,/,/,/,/
COc1cc(OC)c(NC(=O)CCc2nc(C3=CCN(Cc4cccc(Cl)c4)CC3)no2)cc1Cl,-4.6%[46 µM],/,/,/,/,/
Cc1ccc(C)c(N2CCN(CCCNC(=O)c3ccc4nc(C(C)C)oc4c3)CC2)c1,2.9%[46 µM],/,/,/,/,/
CCCCOc1ccc(C2C(=O)N(C3CCCCC3)CC(=O)N2CCCC)cc1 (stereo not given),2.3%[46 µM],/,/,/,/,/
Cc1ccc(-n2ncc3c(=O)n(CC(=O)NCc4ccco4)cnc32)cc1,-18.6%,-100.0*,0.9%,-2.2,-19.9%,6.8%
CCCCn1c(SCC(=O)N2CCC(C)CC2)nc2cc(S(N)(=O)=O)ccc21,2.8%,?,1.2%,11.8,28.2µM*,7.8%
CC1C(C#N)=C(N)OC2=C1C(=O)CC(C)(C)C2 (stereo not given),0.4%,-9.5,-3.3%,7.3,?,-6.5%
OCC1O[C@@H](OC2C(O)C(CO)O[C@@]2(CO)O[C@@H]2OC(CO)C(O)C(O)C2O)C(O)C(O)C1O (stereo not given in full),0.4%,/,-1.0%,/,-6.4%,0.9%
CCN1CCN(C(=O)c2sc3nc(C)nc(N4CCC(C)CC4)c3c2C)CC1,16.3%,-88.2*,-1.1%,-4.6,-4.3%,-9.1%
CCOCCCNC(=O)c1ccc2c(c1)OCO2,-2.8%,-5.4,0.1%,3.7,14.1µM*,14.2%
COCCCn1c(SCc2ccccc2)nc2cc(OC)c(OC)cc2c1=N,4.6%,28.9,-6.1%,5.7,-29.4%,?
COc1ccc(CNC(=O)CCCc2cn(C)c3ccccc23)c(OC)c1,-15.9%[46 µM],/,/,/,/,/
SMILES,LMNA splice mod,PNC inhibitor,Luc counter,IMPase cell inh,HPGD block,ALDH1A1 block
O=C1/C(=C/c2ccc(F)cc2)CCC1C1CCCC1 (stereo not given),-15.8%,2.6,-4.2%,/,-7.4%,?
COc1ccc(Cl)cc1NC(=S)NCCc1ccc(S(N)(=O)=O)cc1,/,/,/,/,/,6.31µM*
O=c1c(-c2cc(O)c(O)c(O)c2)coc2cc(O)c(O)c(O)c12,/,/,-4.4%,/,7.08µM*,25.1µM*
Cc1cc(C)cc(NC(=S)NCc2cccs2)c1,3.9%,6.3,0.1%,/,14.1µM*,-2.8%
COc1cc(C(Nc2ccc3c(c2)OCO3)C(=O)NC2CCCCC2)cc(OC)c1OC (stereo not given),0.9%,18.9,-0.7%,2.8,-29.1%,0.631µM*
CCOc1ccc(C2C(C#N)=C(N)SC(N)=C2C#N)c(OCC)c1,-3.2%,-0.6,3.1%,?,-26.1%,17.8µM*
COC(=O)c1cc(O)c(OCc2ccccc2)c(O)c1,?,-85.3*,2.4%,-1.3,?,-6.3%
O=C(NCC12CC3CC(CC(C3)C1)C2)c1nn2cccnc2c1Cl,6.3%,32.4,-6.0%,5.4,17.8µM*,15.8µM*
O=C(Nc1cc(Cl)ccc1Cl)C1(c2cccs2)CCOCC1,14.0%[46 µM],/,/,/,/,/
CN(C)S(=O)(=O)c1cccc2c1C(=O)c1ccccc1C2=O,-5.1%,55.2,-7.3%,/,-9.5%,?
CC(C)(CN)CN,/,/,-3.8%[7.66 µM],/,-0.3%,6.5%[13.5 µM]
Cc1ccc(NC(=O)CNc2ccc(OC(C)C)cc2)c(C)c1,-14.7%,-12.5,-1.3%,-5.5,-9.9%,4.47µM*
COc1ccc(-c2csc(=Nc3ccccc3)n2CCO)cc1,?,-19.2,3.1%,/,-16.4%,-14.7%
COC(=O)C1=C2SC(C)C(=O)N2C(N)=C(C#N)C1c1ccc(OC)c(OC)c1 (stereo not given),?,-14.0,-3.3%,25.0[9.22 µM],?,12.6µM*
CCCn1c(-c2ccc(F)cc2)nc2c(N3CCC(N(C)C)C3)nc(C)nc21 (stereo not given),/,/,-2.0%,/,?,?
Cc1cc(OCC(=O)NCC2(N3CCN(C)CC3)CCCCC2)cc(C)c1Cl,8.5%[46 µM],/,/,/,/,/
CCn1nnnc1SCC(=O)Nc1ccc(OCc2ccccc2)cc1,-6.9%,-26.8,-3.1%,-0.6,-9.4%,?
O=C(CSc1nnc(-c2cccnc2)o1)c1cc2ccccc2oc1=O,3.1%,-99.4*,-4.1%,-6.5,-15.8%,?
Cc1coc(C)c1C(=O)CC1(O)C(=O)N(Cc2ccccc2)c2ccccc21 (stereo not given),4.9%,?,10.6%,21.1,-27.0%,4.47µM*
O=S(=O)(Nc1cccc(-c2ccc(N3CCCCC3)nn2)c1)c1ccc(Cl)s1,-12.1%[46 µM],/,/,/,/,/
COc1cc(Cl)cc(C2NC(=S)NC(c3ccccc3)=C2C(C)=O)c1OCC(=O)O (stereo not given),/,/,/,/,/,-9.7%
Cc1cc(C=O)c(C)n1-c1ccc(Cl)c(C(=O)O)c1,/,/,0.5%,/,/,?
